According to the supplement of paper PMC6555819:

What was measured:
Experiment in all cases: PBM binding z-score (relative to random genomic background probes); higher = stronger binding; sequences stand for … in GC…GCGATTGACAGCGTAGAATGAAGG
[1] = tested on: RARb homodimer (NR concentration 270 nM)
In short: (§1)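 Binding z-scores take random background probes as their reference. They come from custom Agilent 4×180K protein-binding microarrays incubated 1 h with ligand-free nuclear receptor dimers, with antibodies against each partner (one per run) detecting binding. Scanned fluorescence was regression-normalized.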

[2] = tested on: RARg:RXRa (NR concentration 270 nM, RXRa partner concentration 90 nM)
In short: as §1

[3] = tested on: RARg homodimer (NR concentration 270 nM)
In short: as §1

[4] = tested on: RXRa DBDmut IVT, anti-RXR (DBD mutation: RXRa K156A/R161A, NR concentration 90 nM)
In short: as §1

[5] = tested on: RXRa homodimer (NR concentration 180 nM)
In short: as §1

[6] = tested on: THRa:RXRa (NR concentration 90 nM, RXRa partner concentration 90 nM)
In short: as §1

[7] = tested on: THRa homodimer (NR concentration 90 nM)
In short: as §1

[8] = tested on: VDR homodimer (NR concentration 270 nM)
In short: as §1

Row | Sequence | PBM binding z-score [1] | PBM binding z-score [2] | PBM binding z-score [3] | PBM binding z-score [4] | PBM binding z-score [5] | PBM binding z-score [6] | PBM binding z-score [7] | PBM binding z-score [8]
1 | GGAACGACGGCAAAGTTGATAGCATCTGTCGACG | -0.736 | -0.162 | -0.0781 | -0.543 | 0.157 | -0.802 | -1.24 | -0.637
2 | CCTTACGGGTCACTCCAGGTTAAAGCATCGGAGT | 3.23 | 4.68 | 4.54 | 1.13 | 4.65 | 5.26 | 0.483 | 1.41
3 | GCTAGTTGGTCAGTAAAAGGTCAAACACCGGTCG | 5.05 | 5.65 | 4.86 | 0.64 | 5.59 | 3.51 | 1.2 | 1.98
4 | CAGCCTAGGTCAGGGCCAGGATAGGAGGAACGTT | 2.32 | 3.04 | 3.91 | -0.715 | 1.53 | 2.31 | 0.538 | -0.171
5 | CGTCCAAGGTCAATGCTAGGTCAGCGAAAGCATT | 4.51 | 7.74 | 7.14 | 3.47 | 5.38 | 4.61 | 3.1 | 3.23
6 | CATCGGAGGACAACAGGAGGTCAGAGCTGCCAGA | 3.62 | 3.59 | 3.48 | 0.373 | 2.29 | 3.01 | 1.31 | 1.1
7 | CTTCCAAGGTCATAGGAGGTCAGTGAAGACAGAT | 5.3 | 7 | 7.48 | 3.89 | 7.13 | 5.26 | 3.21 | 4.49
8 | CTCGGAAGGTCGTGCTCAGGTGAGTATACCAAAC | 1.95 | 3.34 | 2.31 | 1.18 | 2.37 | 3.59 | 1.15 | 0.743
9 | ATCTCTAGGTAAAGTTCAGTGGAAGATCGATAGA | 2.55 | 2.03 | 2.47 | 1.74 | 1.11 | 1.3 | 0.319 | 2.23
10 | GATACAGGGTCAGCTAGAGGCCTGAGTATGGAAA | 2.73 | 4.73 | 4.64 | 1.14 | 4.29 | 2.49 | 0.0158 | 0.311
11 | TCTAGTTGGTCAAAGGTCACACAATCGAAATGCG | 5.17 | 7.33 | 7.01 | 1.98 | 8.48 | 4.11 | 2.21 | 3.09
12 | CGTCCAAAGTCATAGGAGGTCAGTGAAGACAGAT | 3.55 | 2.71 | 2.75 | 0.438 | 1.96 | 4.28 | 0.808 | 1.55
13 | AGAATGAGGTTATTGAGATCAGGGAATTGCGGTC | 1.07 | 1.43 | 0.831 | 2.21 | 2.16 | 2.45 | 1.01 | 1.28
14 | CGAACTAGGTCAAAACAGGACAGTGAAGGATGAT | 2.27 | 3.48 | 3.77 | 1.49 | 2.25 | 4.13 | 0.485 | 0.573
15 | TCATATAGATAAAGGTGAAAGTCGAACGATATGA | 1.08 | 1.29 | 1.2 | 1.18 | 1.9 | 0.819 | -0.268 | -0.308
16 | TCCAGTAGGTTACCAATGGGGCATTCAGCTTTCT | 0.751 | 1.45 | 0.608 | 0.663 | 0.815 | 0.145 | -0.653 | -0.528
17 | TGAATGAGGTTAAGGATCAGGGAACGTGGCGTCG | 0.892 | 1.97 | 1.38 | 0.394 | 2.62 | 2.49 | 0.88 | 0.15
18 | AACGAAAGGTCGTGAGGTGAGTATACAGAAAGGC | 3.14 | 4.62 | 3.99 | 1.68 | 5.2 | 3.55 | 1.33 | 0.812
19 | AATACAGGGTCATCGTGGGCCAGAGTACGCACAG | 3.78 | 5.59 | 4.97 | 3.19 | 6.45 | 4.44 | 1.46 | 3.9
20 | CGTCCAAGGTCATAGGAGGTCAGTGGAGACAGAT | 5.3 | 6.84 | 6.98 | 4.09 | 6.82 | 5.36 | 3.57 | 4.82
21 | TCTAGATGGTCAAAGGTCACACACTCGAAATGCG | 4.98 | 7.31 | 5.87 | 1.9 | 8.64 | 3.96 | 1.9 | 2.51
22 | GCAGACAGCTGAAACGCAGGTAACTCAGGGTGGC | -0.98 | -0.584 | -0.685 | -0.772 | -0.453 | 0.284 | -0.483 | -1.05
23 | CCGACTGGGGCATAAGGTTACCACAAGCCAGCCC | 1.92 | 1.8 | 1.2 | -0.196 | 1.32 | 2.04 | 1.37 | 0.195
24 | TCATATAGGTAATACAGGTGAAAGTCGGCATCTA | 0.693 | 0.799 | 0.796 | 1.54 | 1.44 | 1.1 | 0.471 | -0.0243
25 | CCTTACGGGTCACTGACAGGTTAAAGCATTTGGA | 3.06 | 6.25 | 5.25 | 1.51 | 5.63 | 2.9 | -0.0327 | 0.937
26 | CCTCGGAGGACAGAAGGTTAGAGCTGTCCGCTTT | 0.668 | 0.736 | 0.681 | -0.0367 | -0.125 | 0.441 | -0.513 | -0.565
27 | CCGCCTAGGTCAGGGCCAGTATAGGAGGAACGTT | 2.62 | 2.86 | 3.33 | -0.193 | 1.74 | 2.2 | 0.59 | -0.22
28 | ATCGAAAGGTCGACGAGGTGAGTTTACACCGTTT | 3.04 | 4.11 | 3.94 | 1.48 | 4.05 | 3.8 | 0.782 | 2.35
